Activity calls are given as the source filed them. Calls follow the shape of the dose curve; as a rule, active = well fitted curve in the direction sought with a large enough effect; inconclusive = small, poorly fitted or top-dose-only effect, or another doubt; inactive = no such curve, though single readings can be large or run the other way.

Chain of Galactokinase (Homo sapiens) (P51570 whole entry, looked up): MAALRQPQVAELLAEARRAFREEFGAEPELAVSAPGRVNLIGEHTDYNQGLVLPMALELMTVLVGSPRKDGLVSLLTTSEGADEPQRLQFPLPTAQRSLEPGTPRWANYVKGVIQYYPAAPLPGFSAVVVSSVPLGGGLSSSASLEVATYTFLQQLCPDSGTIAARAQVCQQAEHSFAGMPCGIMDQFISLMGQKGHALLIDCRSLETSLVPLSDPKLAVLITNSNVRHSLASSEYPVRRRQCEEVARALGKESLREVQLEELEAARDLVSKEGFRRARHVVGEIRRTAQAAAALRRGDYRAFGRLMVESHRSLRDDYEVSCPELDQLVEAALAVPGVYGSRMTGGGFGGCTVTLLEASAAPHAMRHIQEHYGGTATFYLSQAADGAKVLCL

For the assay, the target named is Galactokinase (Homo sapiens) (UniProt P51570). Briefly: qHTS Validation Assay for Inhibitors of Human Galactokinase (GALK) (AID 493189). The settings on record: purified human GALK enzyme activity, qHTS 7-point titration; series mostly up to 57.5 µM. An excerpt:
NIH Molecular Libraries Probe Production Centers Network [MLPCN]
NIH Chemical Genomics Center [NCGC]
Assay Submitter (PI): Kent Lai (University of Utah School of Medicine, 50 N Mario Capecchi Drive, Salt Lake City, UT 84132)
Inherited deficiency of galactose-1-phosphate uridyltransferase (GALT) can result in a potentially lethal disorder called Classic Galactosemia (OMIM 230400). Several lines of evidence indicate that an elevated level of galactose-1-phosphate (gal-1-p), the product of galactokinase (GALK), is a major, if not sole, pathogenic mechanism in patients with classic galactosemia. Therefore, finding inhibitors of GALK is a potential novel therapy for this inherent metabolic disease and is the long term goal of this project.
GALK (provided by the assay submitter) was assayed using ATP and D-(+)-Galactose (Sigma-Aldrich cat# G0750) as substrates. Promega Kinase-Glo Plus (cat# V3774) technology was used to detect the residual ATP following kinetic reaction. Briefly, the Kinase-Glo Plus contains Ultra-Glo [2] luciferase and D-luciferin which generates a bioluminescence signal from the remaining ATP.
NCGC Assay Protocol Summary:
Three uL/well of ATP-buffer solution (35 uM ATP, 20mM HEPES pH8.0, 5 mM MgCl2, 60 mM NaCl, 1 mM DTT, 0.01% BSA final concentration) was dispensed into 1536-well, assay plates (Greiner, solid white medium-binding plates) with Aurora Discovery BioRAPTR Flying Reagent Dispenser (FRD; Beckton-Dickenson). Compound solution (23 nL) was transferred to the assay plate using the Kalypsys 1536-pin tool. One uL/well GALK-galactose solution (5 nM GALK, 100 uM galactose, 20 mM HEPES pH8.0, 5 mM MgCl2, 60 mM NaCl, 1 mM DTT, 0.01% BSA final concentration) was then added using the FRD yielding a total kinase reaction volume of 4 uL/ well. After 1 hour of room temperature incubation, 4 uL Kinase-Glo Plus reagent was added for a final assay volume of 8 uL/ well. Luminescence was detected with the ViewLux plate reader (Perkin Elmer, Waltham, MA) after 10 min incubation using a 1 sec exposure time and 2x binning.
Regarding `COc1ccc2cc([C@H](C)C(=O)O)ccc2c1`, the call was inactive. The result for `O=C(c1ccccc1)c1ccc2n1CCC2C(=O)O` (stereo not given) reads “inactive”; that for `CNC[C@H](O)c1ccc(O)c(O)c1`, “inactive”. As for `COc1ccccc1N1CCN(CCN(C(=O)C2CCCCC2)c2ccccn2)CC1`, the entry is “inactive”; as for `OC(CN1CCN(c2cccc(Cl)c2)CC1)C(c1ccccc1)c1ccccc1` (stereo not given), “inactive”. As for `O=C1c2c(O)cc(O)cc2OC(c2ccc(O)c(O)c2)C1O` (stereo not given), the entry is “inactive”. As to `Cc1cc(O)c2c(c1)C(=O)c1cc(O)cc(O)c1C2=O`, the result was inactive. As for `Cc1c(OCC(F)(F)F)ccnc1CS(=O)c1nc2ccccc2[nH]1` (stereo not given), the entry is “inactive”. The result for `Cc1nc2n(c(=O)c1CCN1CCC(c3noc4cc(F)ccc34)CC1)CCCC2` reads “inactive”; that for `O=C(NCC1CCCCN1)c1cc(OCC(F)(F)F)ccc1OCC(F)(F)F` (stereo not given), “inactive”.

In the case of `CC(C)c1ccc2c(c1)c(SC(C)(C)C)c(CC(C)(C)C(=O)O)n2Cc1ccc(Cl)cc1`, the outcome was inactive.

`Cc1cccc(C#Cc2ccccc2)n1`: the compound was classed as inactive. As for `C[C@@H](N)C1CCC(C(=O)Nc2ccncc2)CC1` (stereo not given in full), the entry is “inactive”; as for `COc1cc2nc(N3CCN(C(=O)C4CCCO4)CC3)nc(N)c2cc1OC` (stereo not given), “inactive”.

For `O=c1cc(N2CCOCC2)oc2c(-c3ccccc3)cccc12`, the outcome was inactive. For `O=c1c(O)c(-c2ccc(O)cc2O)oc2cc(O)cc(O)c12`, the compound was classed as inactive. As for `CC(=O)O[C@H]1C(=O)[C@@]2(C)C([C@H](OC(=O)c3ccccc3)[C@]3(O)C[C@H](OC(=O)[C@H](O)[C@@H](NC(=O)c4ccccc4)c4ccccc4)C(C)=C1C3(C)C)[C@]1(OC(C)=O)CO[C@@H]1C[C@@H]2O` (stereo not given in full), the entry is “inactive”; as for `O=C(CCc1ccc(O)cc1)c1c(O)cc(O)cc1O`, “inactive”. The result for `C[C@H](Cc1ccc(O)c(O)c1)[C@@H](C)Cc1ccc(O)c(O)c1` reads “inactive”; that for `O=c1c(O)c(-c2cc(O)c(O)c(O)c2)oc2cc(O)cc(O)c12`, “inactive”.

Consider `CC(=O)N1CCN(c2ccc(OC[C@H]3CO[C@](Cn4ccnc4)(c4ccc(Cl)cc4Cl)O3)cc2)CC1`, for which the call was inactive.

As to `O=Nc1c(-c2c(O)[nH]c3cc(Br)ccc23)[nH]c2ccccc12`, the call was inactive. Turning to `O=C1c2ccccc2-c2n[nH]c3cccc1c23`, the result was inactive. As for `CC1(C)NC(=O)N(c2ccc([N+](=O)[O-])c(C(F)(F)F)c2)C1=O`, the entry is “inactive”; as for `Nc1nc(OCc2ccccc2)c2[nH]cnc2n1`, “inactive”; as for `NNc1nncc2ccccc12`, “inactive”. As to `O=C(O)c1cccnc1Nc1cccc(C(F)(F)F)c1`, the call was inactive. As for `NCCCCNCCCN`, the entry is “inactive”; as for `NC(=NCc1ccccc1)NC(=O)c1nc(Cl)c(N)nc1N`, “inactive”; as for `O=C1NC(=O)C(c2ccccc2[N+](=O)[O-])=C1Nc1ccc(O)c(Cl)c1`, “inactive”. Take `Oc1ccc(-c2nc(-c3ccc(F)cc3)c(-c3ccncc3)[nH]2)cc1`: the compound was called inactive. The result for `CC1(C)C(=O)N(CCN2CCC(C(=O)c3ccc(F)cc3)CC2)c2ccccc21` reads “inactive”; that for `CN(C)CCCC1(c2ccc(F)cc2)OCc2cc(C#N)ccc21` (stereo not given), “inactive”.

As to `O=c1ccc2ccc(O)c(O)c2o1`, the compound was classed as inactive. As for `CCN(CC)C(=S)SSC(=S)N(CC)CC`, the entry is “inactive”.

Source of the values: PubChem BioAssay (NCATS).
